Measured values from PubChem BioAssay (NCATS).
Results filed as inconclusive are left out. A call without a number means that no potency is given here. Calls of active or inactive are those of the source. Calls come from the whole dose curve; as a rule, active = well fitted inhibition curve with a large enough effect; inconclusive = small, poorly fitted or top-dose-only effect; inactive = no such curve, though single readings can be large or run the other way.

Test: qHTS assay for measurement of the activity of small molecule inhibitors on Zika virus induced Caspase-3 activity in human iPSC derived neural progenitor cells (hNPCs) (AID 1224857); note: nearly all actives have a fitted effect of over 65% in size
Conditions: hNPCs ZIKV-induced caspase-3/7, Caspase-Glo luminescence, 6 h; series mostly up to 45.7 µM
Method in brief: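 Values are percent inhibition of virus-induced caspase-3/7 signal, scaled between uninfected cells and ZIKV-infected cells. Infection used 2 FFU/cell for 6 h after 1 h compound exposure.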
In the case of `O=C1OC(=O)C2C3CCC(O3)C12` (stereo unspecified), the Potency is reported as “inactive”. With `Oc1cc2c(cc1O)C(c1ccccc1)CNCC2` (stereo unspecified) the Potency was “inactive”. In the case of `COc1cc(/C=C(\C#N)C(=O)c2ccc(O)c(O)c2)cc(I)c1O`, the Potency is reported as “inactive”. With `COc1cc(N)c(Cl)cc1C(=O)OCCN1CCCCC1` the Potency was “inactive”. For `O=C(O)/C(=C/c1c(C(=O)O)[nH]c2cc(Cl)cc(Cl)c12)c1ccccc1`, the Potency was “inactive”. In the case of `NC1C=CC=C(C(=O)O)C1` (stereo unspecified), the Potency is reported as “inactive”. In the case of `CSC(=N)N`, the Potency is reported as “inactive”. For `CCCCCCCCCC[Si](C)(C)CCC(=O)NC(Cc1ccc(C)cc1)c1ccccc1` (stereo unspecified), the Potency was “inactive”. With `C[N+](C)(C)CC=O` the Potency was “inactive”. In the case of `N=C(N)SCCc1cnc[nH]1`, the Potency is reported as “inactive”. With `CC(C)[C@@H]1CC[C@@H](C)C[C@@H]1P(=O)(c1ccccc1)c1ccccc1` the Potency was “inactive”. In the case of `Nc1ccc2c3c(cccc13)C(=O)NC2=O`, the Potency is reported as “inactive”. In the case of `COc1cc2c(CCNC(C)=O)c[nH]c2cc1O`, the Potency is reported as “inactive”. With `Cn1cc(C(F)(F)F)nc1-c1ccc(OCC(O)CNCCOc2ccc(O)c(C(N)=O)c2)cc1` (stereo unspecified) the Potency was “inactive”. In the case of `COc1ccc(-c2cc3ncc(C)n3c(Nc3ncccc3C(N)=O)n2)cc1OC`, the Potency is reported as “inactive”. For `NCCCCN`, the Potency was “inactive”. For `N=S(=O)(O)Cc1noc2ccccc12`, the Potency was “inactive”. In the case of `NCC(O)(CS(=O)(=O)O)c1ccc(Cl)cc1` (stereo unspecified), the Potency is reported as “inactive”. In the case of `NC(=O)CC[C@H](N)C(=O)O`, the Potency is reported as “inactive”. For `CN[C@H](CC(=O)O)C(=O)O`, the Potency was “inactive”. In the case of `COc1ccc2c(c1)c(CC(=O)O)c(C)n2Cc1ccc(Cl)cc1`, the Potency is reported as “inactive”. With `CSC(N)=NCCC[C@H](N)C(=O)O` the Potency was “inactive”. For `NCCS(=O)O`, the Potency was “inactive”. With `Nc1nc2c(nc(Br)n2C2OC3COP(=O)(O)O[C@@H]3C2O)c(=O)[nH]1` (stereo partly specified) the Potency was “inactive”. For `NCCC1CCCC(CCN)N1` (stereo unspecified), the Potency was “inactive”. In the case of `NCCCCN=C(N)N`, the Potency is reported as “inactive”. For `O=C(c1ccc2c(c1)OCCO2)N1CCCCC1`, the Potency was “inactive”. For `CN1CCN(c2nc3cc(C(F)(F)F)ccc3n3cccc23)CC1`, the Potency was “inactive”. For `Oc1cc(O)c2c(c1)O[C@H](c1ccc(O)c(O)c1)[C@@H](O)C2`, the Potency was “inactive”. In the case of `CC(=O)[C@H]1CCC2C3CC=C4C[C@@H](OS(=O)(=O)O)CC[C@]4(C)C3CC[C@@]21C` (stereo partly specified), the Potency is reported as “inactive”. For `CN(C)C(=O)/N=N/C(=O)N(C)C`, the Potency was “inactive”. With `CNC(=O)c1cc2c(cn1)[nH]c1ccccc12` the Potency was “inactive”. With `N=C(N)c1ccc(OCCCCCOc2ccc(C(=N)N)cc2)cc1` (tested in a mixture with another compound) the Potency was “inactive”. In the case of `CCCn1c(=O)c2c(ncn2C)n(CCC)c1=O`, the Potency is reported as “inactive”. In the case of `C=C1C[C@@]23CC[C@H]4[C@@](C)(CCC[C@@]4(C)C(=O)O)[C@@H]2CC[C@]1(O)C3`, the Potency is reported as “inactive”. In the case of `OC[C@H]1O[C@H](n2cnc3c(N[C@H]4CCC[C@@H]4O)ncnc32)[C@H](O)[C@@H]1O`, the Potency is reported as “inactive”. For `Cc1nc(N=Nc2ccc(C(=O)O)cc2)c(COP(=O)(O)O)c(C=O)c1O`, the Potency was “inactive”. With `O=C(O)C1=CCCN(CCON=C(c2ccccc2)c2ccccc2)C1` the Potency was “inactive”.

Test: qHTS assay for measurement of the activity of small molecule inhibitors on Zika virus induced Caspase-3 activity in human astrocytoma cells (AID 1224859)
Conditions: SNB-19 ZIKV-induced caspase-3/7, luminescence, 6 h; series mostly up to 45.7 µM
Method in brief: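 Compound added 1 h pre-infection; ZIKV 2 FFU/cell on SNB-19 cells, 6 h, 37 C/5% CO2. Caspase-Glo 3/7 luminescence; values as % inhibition of ZIKV-induced caspase activity.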
In the case of `O=C1OC(=O)C2C3CCC(O3)C12` (stereo unspecified), the Potency is reported as “inactive”. For `Oc1cc2c(cc1O)C(c1ccccc1)CNCC2` (stereo unspecified), the Potency was “inactive”. In the case of `COc1cc(/C=C(\C#N)C(=O)c2ccc(O)c(O)c2)cc(I)c1O`, the Potency is reported as “inactive”. With `COc1cc(N)c(Cl)cc1C(=O)OCCN1CCCCC1` the Potency was “inactive”. In the case of `O=C(O)/C(=C/c1c(C(=O)O)[nH]c2cc(Cl)cc(Cl)c12)c1ccccc1`, the Potency is reported as “inactive”. In the case of `NC1C=CC=C(C(=O)O)C1` (stereo unspecified), the Potency is reported as “inactive”. With `CSC(=N)N` the Potency was “inactive”. In the case of `CCCCCCCCCC[Si](C)(C)CCC(=O)NC(Cc1ccc(C)cc1)c1ccccc1` (stereo unspecified), the Potency is reported as “inactive”. In the case of `C[N+](C)(C)CC=O`, the Potency is reported as “inactive”. For `N=C(N)SCCc1cnc[nH]1`, the Potency was “inactive”. In the case of `CC(C)[C@@H]1CC[C@@H](C)C[C@@H]1P(=O)(c1ccccc1)c1ccccc1`, the Potency is reported as “inactive”. With `Nc1ccc2c3c(cccc13)C(=O)NC2=O` the Potency was “inactive”. For `COc1cc2c(CCNC(C)=O)c[nH]c2cc1O`, the Potency was “inactive”. In the case of `Cn1cc(C(F)(F)F)nc1-c1ccc(OCC(O)CNCCOc2ccc(O)c(C(N)=O)c2)cc1` (stereo unspecified), the Potency is reported as “inactive”. In the case of `COc1ccc(-c2cc3ncc(C)n3c(Nc3ncccc3C(N)=O)n2)cc1OC`, the Potency is reported as “inactive”. For `NCCCCN`, the Potency was “inactive”. In the case of `N=S(=O)(O)Cc1noc2ccccc12`, the Potency is reported as “inactive”. In the case of `NCC(O)(CS(=O)(=O)O)c1ccc(Cl)cc1` (stereo unspecified), the Potency is reported as “inactive”. In the case of `NC(=O)CC[C@H](N)C(=O)O`, the Potency is reported as “inactive”. In the case of `CN[C@H](CC(=O)O)C(=O)O`, the Potency is reported as “inactive”. With `COc1ccc2c(c1)c(CC(=O)O)c(C)n2Cc1ccc(Cl)cc1` the Potency was “inactive”. In the case of `CSC(N)=NCCC[C@H](N)C(=O)O`, the Potency is reported as “inactive”. With `NCCS(=O)O` the Potency was “inactive”. In the case of `Nc1nc2c(nc(Br)n2C2OC3COP(=O)(O)O[C@@H]3C2O)c(=O)[nH]1` (stereo partly specified), the Potency is reported as “inactive”. With `NCCC1CCCC(CCN)N1` (stereo unspecified) the Potency was “inactive”. In the case of `NCCCCN=C(N)N`, the Potency is reported as “inactive”. With `O=C(c1ccc2c(c1)OCCO2)N1CCCCC1` the Potency was “inactive”. In the case of `CN1CCN(c2nc3cc(C(F)(F)F)ccc3n3cccc23)CC1`, the Potency is reported as “inactive”. In the case of `Oc1cc(O)c2c(c1)O[C@H](c1ccc(O)c(O)c1)[C@@H](O)C2`, the Potency is reported as “inactive”. In the case of `CC(=O)[C@H]1CCC2C3CC=C4C[C@@H](OS(=O)(=O)O)CC[C@]4(C)C3CC[C@@]21C` (stereo partly specified), the Potency is reported as “inactive”. In the case of `CN(C)C(=O)/N=N/C(=O)N(C)C`, the Potency is reported as “inactive”. In the case of `CNC(=O)c1cc2c(cn1)[nH]c1ccccc12`, the Potency is reported as “inactive”. In the case of `N=C(N)c1ccc(OCCCCCOc2ccc(C(=N)N)cc2)cc1` (tested in a mixture with another compound), the Potency is reported as “inactive”. With `CCCn1c(=O)c2c(ncn2C)n(CCC)c1=O` the Potency was “inactive”. With `C=C1C[C@@]23CC[C@H]4[C@@](C)(CCC[C@@]4(C)C(=O)O)[C@@H]2CC[C@]1(O)C3` the Potency was “inactive”. With `OC[C@H]1O[C@H](n2cnc3c(N[C@H]4CCC[C@@H]4O)ncnc32)[C@H](O)[C@@H]1O` the Potency was “inactive”. With `Cc1nc(N=Nc2ccc(C(=O)O)cc2)c(COP(=O)(O)O)c(C=O)c1O` the Potency was “inactive”. For `O=C(O)C1=CCCN(CCON=C(c2ccccc2)c2ccccc2)C1`, the Potency was “inactive”.
